Compound activity (PubChem)
The list is not random: actives were taken first. Their share in the collection is about 6.7%.
Pf Dd2 inh – P. falciparum Dd2 growth inhibitors, primary screen, SYBR Green fluorescence, single dose replicates; 72 h; hits give low values; activity change, % at 10 µM; 2.3% of 94,000 active; in the data active = activity change below about -80%; inconclusive = no clear call, values can overlap the other calls
C diff growth – C. difficile growth inhibitors, primary screen, HTS; Clostridium difficile clinical isolate growth, OD600, 24 h; hits give low values; growth activity, negative = inhibition, % at 16 µg/mL (by protocol); 0.25% of 86,000 active; AID 1259249, 2017;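 active = mean growth activity at or below -80% and every replicate also at or below -80%; inconclusive = mean at or below -80% but some replicate above -80%; inactive = mean growth activity above -80%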
T cruzi growth-1 – T. cruzi intracellular proliferation inhibitors, primary screen, cell-based, beta-gal Tulahuen parasites, NIH3T3 host, luminescence; inhibition, % at 8.34 µM; T. cruzi beta-gal in NIH3T3, GalScreen luminescence, 90 h; 5.9% of 77,000 active;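 active = mean inhibition above about 93%, with at least 55% of replicates each passing it, limit read from the data, passing the limit was not always enough; inconclusive = only one of those two conditions holds; inactive = neither condition holds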
T cruzi growth-2 – T. cruzi intracellular proliferation inhibitors, confirmation, cell-based, NIH3T3 host, beta-gal parasite, luminescence, cherry-pick | shares compounds with T cruzi growth-1 | T. cruzi beta-gal in NIH3T3, GalScreen luminescence, 90 h | inhibition, % at 8.35 µM | 72% of 5,600 active | AID 651739, 2012;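 active = mean replicate inhibition above about 95% and at least 55% of replicates individually reaching it, limit read from the data; inconclusive = only one of the two criteria is met; inactive = neither criterion is met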
T cruzi growth-3 – inhibitors of intracellular T. cruzi replication, confirmation, NIH3T3 host cells, beta-gal parasites, cherry-pick, set 2. inhibition, % at 2.09 µM. T. cruzi beta-gal in NIH3T3, GalScreen luminescence, 90 h. 21% of 5,600 active. AID 651740, 2012. shares compounds with T cruzi growth-1;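 active = mean inhibition above about 95%, with at least 55% of replicates also reaching it, limit read from the data; inconclusive = meets just one of the two conditions; inactive = meets neither condition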
3T3 cytotox – cytotoxicity in mouse NIH/3T3 fibroblasts, confirmation, cytotoxicity control for T. cruzi proliferation inhibitor project, cell-based, cherry-pick, single point | shares compounds with T cruzi growth-1 | NIH/3T3 viability, CellTiter-Glo ATP luminescence, 90 h | cytotoxicity (signal decrease), % at 8.35 µM | 14% of 5,600 active | AID 651742, 2012;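 active = mean signal decrease across replicates above about 35% based on untreated-well scatter, with enough replicates individually passing, limit read from the data; inconclusive = no rule stated though some were filed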
3T3 cytotox 2 – NIH/3T3 fibroblast cytotoxicity, confirmation, cytotoxicity control, cell-based, cherry-pick, single point, set 2. shares compounds with T cruzi growth-1. NIH/3T3 viability, CellTiter-Glo ATP luminescence, 90 h. inhibition, % at 24.9 µM. 56% of 5,600 active;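 active = mean loss of cell viability signal at or above a set limit, and enough replicates individually reaching it; inconclusive = meets only the mean limit or only the replicate share; inactive = meets neither condition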
Numbers stand for hits; – = inactive; ? = inconclusive; · = no result shown.

SMILES | Pf Dd2 inh | C diff growth | T cruzi growth-1 | T cruzi growth-2 | T cruzi growth-3 | 3T3 cytotox | 3T3 cytotox 2
COc1ccc(NC(=O)Nc2ccc3c(c2)C(=O)N([C@H](C)CO)C[C@H](C)[C@H](CN(C)Cc2ccccc2)OCCCC[C@H](C)O3)cc1 | – | – | – | · | · | · | ·
CCCC#Cc1ccc([C@@H]2[C@H](CO)N3C(=O)CN(C(=O)Nc4cccc(F)c4)C[C@@H]23)cc1 | – | – | · | · | · | · | ·
O=C(C[C@@H]1CC[C@H](NC(=O)CC2CC2)[C@H](CO)O1)NCc1ccccc1 | – | – | · | · | · | · | ·
CCC(=O)Nc1ccc2c(c1)OC[C@H](C)N(Cc1cncnc1)C[C@H](C)[C@@H](OC)CN(C)C2=O | – | – | · | · | · | · | ·
COc1cccc(-c2ccc3c(c2)[C@H]2[C@H](CCN2S(=O)(=O)c2ccccc2OC)[C@H](CO)N3)c1 | – | – | ? | 102 | – | – | –
C[C@@H]1CCCCO[C@H](CN(C)C(=O)Nc2cccc3ccccc23)[C@H](C)CN([C@@H](C)CO)C(=O)c2cc(NC(=O)c3ccccc3)ccc2O1 | – | – | 101 | 109 | – | – | –
CN1CCN(C(=O)C[C@H]2C[C@H]3c4cc(NC(=O)NC5CCCCC5)ccc4O[C@H]3[C@H](CO)O2)CC1 | – | · | – | · | · | · | ·
C[C@@H]1CN([C@@H](C)CO)C(=O)c2cccc(NC(=O)NC3CCCCC3)c2O[C@H]1CN(C)C(=O)Nc1ccc(F)cc1 | – | – | – | · | · | · | ·
C[C@@H]1CN([C@H](C)CO)C(=O)c2cc(/C=C/c3ccccc3)cnc2O[C@H]1CN(C)Cc1ccccc1 | – | – | 114.3 | 113.5 | 98.3 | – | 105.3
C[C@H]1CN([C@@H](C)CO)S(=O)(=O)c2ccc(C#CC3CCCC3)cc2O[C@H]1CN(C)Cc1cccnc1 | – | – | 116.6 | 102.7 | – | – | 104.3
C[C@H](CO)N1C[C@H](C)[C@H](CN(C)C(=O)c2ccc(F)cc2)Oc2cc(-c3cccc(C#N)c3)ccc2S1(=O)=O | – | – | 103.7 | – | – | – | 64.0
C[C@@H]1CCCCO[C@H](CN(C)C(=O)NC2CCCCC2)[C@H](C)CN([C@@H](C)CO)C(=O)c2cc(NS(=O)(=O)c3ccccc3)ccc2O1 | – | – | 102.1 | 104.2 | – | – | –
CO[C@H]1CC[C@H]2CCN(C)C(=O)CCCN(C)C(=O)c3cccc(C#N)c3OC[C@H]1O2 | · | – | – | · | · | · | ·
Cc1ccc(-c2ccc([C@H]3[C@@H](CO)N4CCCCN(C(=O)Nc5cccc(F)c5)C[C@H]34)cc2)cc1 | – | -96 | 107 | 109 | 115 | 119 | 105
C[C@@H]1CN([C@@H](C)CO)S(=O)(=O)c2ccc(Br)cc2O[C@H]1CN(C)C(=O)c1cccc(F)c1 | – | – | · | · | · | · | ·
CC=Cc1ccc2n(c1=O)C[C@@H]1[C@@H](CO)[C@H](C(=O)NCc3ccccc3)[C@H]2N1S(C)(=O)=O (mixture of isomers) | – | – | – | · | · | · | ·
CNC[C@@H]1Oc2ncc(-c3cccc(C(=O)N(C)C)c3)cc2C(=O)N([C@@H](C)CO)C[C@@H]1C | – | · | · | · | · | · | ·
Cc1ccc(S(=O)(=O)Nc2ccc3c(c2)C(=O)N([C@@H](C)CO)C[C@H](C)[C@@H](CN(C)Cc2ccccc2)OCCCC[C@@H](C)O3)cc1 | – | – | – | · | · | · | ·
CC(C)NC(=O)NCC[C@@H]1CC[C@H](NS(=O)(=O)c2ccccc2)[C@@H](CO)O1 | – | – | · | · | · | · | ·
N#C[C@@H]1[C@@H](c2ccccc2C2=CCCCC2)[C@@H](CO)N1C(=O)c1cccc(F)c1 | – | – | · | · | · | · | ·
COc1ccccc1S(=O)(=O)N1CC[C@@H]2[C@@H](CO)Nc3ccc(-c4ccccc4F)cc3[C@@H]21 | – | – | ? | 104 | – | – | 41
C[C@@H]1CN([C@H](C)CO)C(=O)Cc2cc(NC(=O)CCC(F)(F)F)ccc2O[C@@H]1CN(C)Cc1ccc(C(F)(F)F)cc1 | – | – | · | · | · | · | ·
CO[C@@H]1CN(C)C(=O)c2cc(NS(C)(=O)=O)ccc2OC[C@H](C)N(C(=O)C2CCC2)C[C@@H]1C | – | · | – | · | · | · | ·
C[C@@H]1CN([C@H](C)CO)C(=O)c2c(c3ccccc3n2C)-c2ccccc2CO[C@H]1CN(C)C(=O)Nc1ccc2c(c1)OCO2 | – | – | – | · | · | · | ·
C[C@H]1CN([C@@H](C)CO)C(=O)c2cc(NS(=O)(=O)c3ccc(F)cc3)ccc2O[C@@H]1CN(C)Cc1ccc(-c2ccccc2)cc1 | – | – | ? | 106 | – | – | 103
SMILES | Pf Dd2 inh | C diff growth | T cruzi growth-1 | T cruzi growth-2 | T cruzi growth-3 | 3T3 cytotox | 3T3 cytotox 2
O=C(Nc1ccccc1)N1CCCCN2[C@H](C1)[C@H](c1ccc(-c3ccccc3F)cc1)[C@@H]2CO | – | – | 113 | 108 | – | – | ?
CN1CCN(C(=O)C[C@@H]2CC[C@@H]3[C@H](COC[C@H](O)CN3C(=O)Cc3ccccc3)O2)CC1 | – | – | – | · | · | · | ·
O=C(C[C@H]1CC[C@@H]2[C@H](COC[C@@H](O)CN2C(=O)c2ccccc2F)O1)NCc1ccc(F)cc1 | – | · | – | · | · | · | ·
CCCN1C[C@@H](C)[C@@H](OC)CN(C)C(=O)c2cc(NC(=O)COC)ccc2OC[C@H]1C | – | – | – | · | · | · | ·
COc1cccc(NC(=O)Nc2ccc3c(c2)C(=O)N(C)[C@@H]2CC[C@H](CC(=O)O)O[C@@H]2CO3)c1 | – | – | – | · | · | · | ·
COCC(=O)N1CCC2(CC1)CN(Cc1cccc(Cl)c1)[C@@H](CO)c1[nH]c3cc(OC)ccc3c12 | – | – | · | · | · | · | ·
CCC(=O)N1CC[C@H]2[C@@H]1c1cc(-c3ccc(F)cc3)ccc1N(C)[C@H]2CO | – | – | ? | 108 | – | – | –
CO[C@@H](CN(C)S(=O)(=O)c1ccc(Cl)cc1)[C@@H](C)CN([C@H](C)CO)S(=O)(=O)c1cccc(Cl)c1 | – | · | ? | – | – | 54.2 | 78.8
COc1ccc(S(=O)(=O)Nc2ccc3c(c2)CC(=O)N([C@H](C)CO)C[C@H](C)[C@@H](CN(C)CC2CC2)O3)cc1 | – | – | – | · | · | · | ·
